# Measured values from PubChem BioAssay (NCATS).
# Several values for one entry are separate records, joined by “and”; a condition that tells them apart may be missing. Identical values can stand only once. Results filed as inconclusive are left out. Where a call stands in place of a potency, no number is given. Activity calls are given as the source filed them. Calls follow the shape of the dose curve; as a rule, active = well fitted curve in the direction sought with a large enough effect; inconclusive = small, poorly fitted or top-dose-only effect, or another doubt; inactive = no such curve, though single readings can be large; an effect the other way counts as inactive or inconclusive.
# Legend:
# [1] = biological target: Cytochrome P450 3A7 (Homo sapiens) (UniProt P24462); experiment: Cytochrome P450 family 3 subfamily A member 7 (CYP3A7) small molecule antagonists: luciferase biochemical qHTS assay (AID 1963596); also: nearly all actives have a fitted effect of over 40% in size
# Cytochrome P450 3A7 (Homo sapiens), sequence (P24462 whole entry, looked up): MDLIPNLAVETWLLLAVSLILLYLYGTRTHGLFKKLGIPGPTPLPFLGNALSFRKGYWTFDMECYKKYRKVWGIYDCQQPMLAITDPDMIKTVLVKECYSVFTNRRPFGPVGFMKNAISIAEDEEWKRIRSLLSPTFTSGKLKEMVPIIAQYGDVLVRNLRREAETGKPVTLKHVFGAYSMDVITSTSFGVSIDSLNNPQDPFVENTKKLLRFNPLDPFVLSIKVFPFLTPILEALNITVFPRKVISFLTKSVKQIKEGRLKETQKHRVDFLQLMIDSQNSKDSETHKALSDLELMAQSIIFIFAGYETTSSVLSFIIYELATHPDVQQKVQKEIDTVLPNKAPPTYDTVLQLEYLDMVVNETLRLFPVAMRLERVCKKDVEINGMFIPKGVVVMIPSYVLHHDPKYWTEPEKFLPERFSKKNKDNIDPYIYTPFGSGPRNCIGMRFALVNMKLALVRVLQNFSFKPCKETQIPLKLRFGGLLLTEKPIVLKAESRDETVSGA
# How it was run: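 In this luminescent screen, enzyme and proluciferin substrate meet test compound for 10 min before NADPH regeneration solution drives a 1 h room-temperature reaction; detection reagent halts turnover and luminescence is read 20 min later.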
# [2] = Viability qHTS for spleen associated tyrosine kinase inhibitor (SYKi) naive MV4-11 cells (AID 1963823); also: nearly all actives have a fitted effect of over 40% in size; also: potency is read from the fitted curve at half-maximal effect
# How it was run: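 Cells: MV4-11, SYK inhibitor naive, 500 per well. Treatment: library compounds, 72 hr, 37 C, 5% CO2. Read-out: CellTiter-Glo luminescence after 10 min RT.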
# [3] = Viability qHTS for spleen associated tyrosine kinase inhibitor (SYKi) drug resistant MV4-11 cells (AID 1963824); also: nearly all actives have a fitted effect of over 35% in size; also: potency is read from the fitted curve at half-maximal effect
# How it was run: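 SYK inhibitor-resistant MV4-11 AML cells, 500 per well, added to predispensed compounds and incubated 72 hr at 37 C, 5% CO2. Viability measured by CellTiter-Glo luminescence after 10 min at room temperature.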
# [4] = Quantitative highthroughput screen to assess conditional lethalithy of NOMO1 cells grown in RPMI1640 with untreated serum (RPMI+s) (AID 1963876); also: nearly all actives have a fitted effect of over 35% in size
# How it was run: (§1)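 Each medium arm—HPLM with 10% dialyzed FBS, or RPMI1640 with 5 mM glucose and 10% untreated or dialyzed FBS—was screened against an 11-point, 3-fold compound titration for 48 h at 37 °C, with CellTiter-Glo luminescence as endpoint.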
# [5] = Quantitative highthroughput screen to assess conditional lethalithy of NOMO1 cells grown in RPMI1640 with dialyzed fetal bovine serum (RPMI+ds) (AID 1963877); also: series mostly up to about 46 µM; nearly all actives have a fitted effect of over 30% in size
# How it was run: as §1
# [6] = Quantitative highthroughput screen to assess conditional lethalithy of NOMO1 cells grown in Human Plasma-Like Medium with dialyzed fetal bovine serum (HPLM+ds) (AID 1963878); also: nearly all actives have a fitted effect of over 35% in size
# How it was run: as §1
# [7] = Quantitative highthroughput screen to assess conditional lethalithy of P12 Ichikawa cells grown in Human Plasma-Like Medium with dialyzed fetal bovine serum (HPLM+ds) (AID 1963879); conditions: Potency: viability; also: series mostly up to about 46 µM; nearly all actives have a fitted effect of over 35% in size
# How it was run: as §1
# [8] = Quantitative highthroughput screen to assess conditional lethalithy of P12 Ichikawa cells grown in RPMI1640 with dialyzed fetal bovine serum (RPMI+ds) (AID 1963880); conditions: Potency: P12-Ichikawa viability; also: nearly all actives have a fitted effect of over 35% in size
# How it was run: as §1
# [9] = Quantitative highthroughput screen to assess conditional lethalithy of P12 Ichikawa cells grown in RPMI1640 with untreated serum (RPMI+s) (AID 1963881); conditions: Potency: viability
# How it was run: as §1
# [10] = Quantitative highthroughput screen to assess conditional lethalithy of SEM cells grown in Human Plasma-Like Medium with dialyzed fetal bovine serum (HPLM+ds) (AID 1963882)
# How it was run: as §1
# [11] = Quantitative highthroughput screen to assess conditional lethalithy of SEM cells grown in RPMI1640 with dialyzed fetal bovine serum (RPMI+ds) (AID 1963884)
# How it was run: as §1
compound,measurement,setting,value
COc1ccc(CCCN2CCC(COC(c3ccccc3)c3ccccc3)CC2)cc1,Potency,[1],inactive
same,Potency,[2],10.3 µM (active)
same,Potency,[3],10.3 µM (active)
CN(C)c1ccc(C2O[C@@H](c3ccccc3)C[C@H](c3ccccc3)O2)cc1 (stereo partly specified),Potency,[1],inactive
same,Potency,[2],inactive
same,Potency,[3],inactive
CC(=O)SCC(=O)c1ccc(NS(=O)(=O)c2ccc(OCCCN(C)C)cc2)nc1,Potency,[1],inactive
same,Potency,[2],2.59 µM (active)
same,Potency,[3],2.91 µM (active)
O=C1N(CC2CCCCN2)CCN1c1ccccc1 (stereo unspecified),Potency,[1],inactive
same,Potency,[2],inactive
same,Potency,[3],inactive
CCNC(=O)C1CC(F)(c2ccc(CN3CCCC3)c(F)c2)C1 (stereo unspecified),Potency,[1],inactive
same,Potency,[2],inactive
same,Potency,[3],inactive
O=C(O)c1cccc(S(=O)(=O)N2CCc3ccccc3C2)c1,Potency,[1],inactive
same,Potency,[2],inactive
same,Potency,[3],inactive
CNC(C)C(=O)NC(C(=O)N1CCCC1C(=O)Nc1cccc2ncccc12)C(C)C (stereo unspecified),Potency,[1],inactive
same,Potency,[2],inactive
same,Potency,[3],11.6 µM (active)
CCC(C)C(N)C(=O)NCCN1CCOCC1 (stereo unspecified),Potency,[1],inactive
same,Potency,[2],inactive
same,Potency,[3],inactive
Nc1nc(N)c(N=O)c(OCC2CCCCC2)n1,Potency,[1],inactive
same,Potency,[2],6.51 µM (active) and 6.61 µM (active)
same,Potency,[3],8.2 µM (active) and 8.33 µM (active)
C=CC(=O)Nc1cc(Nc2nccc(-c3c[nH]c4ccccc34)n2)c(OC)cc1N(C)CCN(C)C,Potency,[1],inactive
same,Potency,[2],0.411 µM (active)
same,Potency,[3],0.58 µM (active)
CN(C)c1nc(Cc2ccc(NC(=O)c3ccc(C(F)(F)F)cc3)cc2)nc(N(C)C)c1CC(=O)O,Potency,[1],inactive
same,Potency,[2],inactive
same,Potency,[3],inactive
same,Potency,[4],inactive
same,Potency,[5],inactive
same,Potency,[6],inactive
same,Potency,[7],inactive
same,Potency,[8],inactive
same,Potency,[9],inactive
same,Potency,[10],inactive
same,Potency,[11],inactive
